Only some compounds are listed: those with a hit (about 3.5% of all), similar ones and a draw of the others.
Pf apPOL block – Pf-apPOL DNA polymerase inhibition | Recombinant Pf-apPOL, molecular beacon fluorescence, 1.5 h | inhibition, % at 10 µM | 210,000 tested, 0.25% active | AID 1794808
mHTT-CaM PPI inh – disrupts binding of mutant huntingtin to calmodulin; P42858; AlphaScreen His-mHTT/GST-CaM binding, luminescence; inhibition, % at 15 µM; 190,000 tested, 3.6% active;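 note: 0% = both proteins with DMSO and 100% = one protein alone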
Target sequence (P42858 whole entry, looked up, stated change not applied): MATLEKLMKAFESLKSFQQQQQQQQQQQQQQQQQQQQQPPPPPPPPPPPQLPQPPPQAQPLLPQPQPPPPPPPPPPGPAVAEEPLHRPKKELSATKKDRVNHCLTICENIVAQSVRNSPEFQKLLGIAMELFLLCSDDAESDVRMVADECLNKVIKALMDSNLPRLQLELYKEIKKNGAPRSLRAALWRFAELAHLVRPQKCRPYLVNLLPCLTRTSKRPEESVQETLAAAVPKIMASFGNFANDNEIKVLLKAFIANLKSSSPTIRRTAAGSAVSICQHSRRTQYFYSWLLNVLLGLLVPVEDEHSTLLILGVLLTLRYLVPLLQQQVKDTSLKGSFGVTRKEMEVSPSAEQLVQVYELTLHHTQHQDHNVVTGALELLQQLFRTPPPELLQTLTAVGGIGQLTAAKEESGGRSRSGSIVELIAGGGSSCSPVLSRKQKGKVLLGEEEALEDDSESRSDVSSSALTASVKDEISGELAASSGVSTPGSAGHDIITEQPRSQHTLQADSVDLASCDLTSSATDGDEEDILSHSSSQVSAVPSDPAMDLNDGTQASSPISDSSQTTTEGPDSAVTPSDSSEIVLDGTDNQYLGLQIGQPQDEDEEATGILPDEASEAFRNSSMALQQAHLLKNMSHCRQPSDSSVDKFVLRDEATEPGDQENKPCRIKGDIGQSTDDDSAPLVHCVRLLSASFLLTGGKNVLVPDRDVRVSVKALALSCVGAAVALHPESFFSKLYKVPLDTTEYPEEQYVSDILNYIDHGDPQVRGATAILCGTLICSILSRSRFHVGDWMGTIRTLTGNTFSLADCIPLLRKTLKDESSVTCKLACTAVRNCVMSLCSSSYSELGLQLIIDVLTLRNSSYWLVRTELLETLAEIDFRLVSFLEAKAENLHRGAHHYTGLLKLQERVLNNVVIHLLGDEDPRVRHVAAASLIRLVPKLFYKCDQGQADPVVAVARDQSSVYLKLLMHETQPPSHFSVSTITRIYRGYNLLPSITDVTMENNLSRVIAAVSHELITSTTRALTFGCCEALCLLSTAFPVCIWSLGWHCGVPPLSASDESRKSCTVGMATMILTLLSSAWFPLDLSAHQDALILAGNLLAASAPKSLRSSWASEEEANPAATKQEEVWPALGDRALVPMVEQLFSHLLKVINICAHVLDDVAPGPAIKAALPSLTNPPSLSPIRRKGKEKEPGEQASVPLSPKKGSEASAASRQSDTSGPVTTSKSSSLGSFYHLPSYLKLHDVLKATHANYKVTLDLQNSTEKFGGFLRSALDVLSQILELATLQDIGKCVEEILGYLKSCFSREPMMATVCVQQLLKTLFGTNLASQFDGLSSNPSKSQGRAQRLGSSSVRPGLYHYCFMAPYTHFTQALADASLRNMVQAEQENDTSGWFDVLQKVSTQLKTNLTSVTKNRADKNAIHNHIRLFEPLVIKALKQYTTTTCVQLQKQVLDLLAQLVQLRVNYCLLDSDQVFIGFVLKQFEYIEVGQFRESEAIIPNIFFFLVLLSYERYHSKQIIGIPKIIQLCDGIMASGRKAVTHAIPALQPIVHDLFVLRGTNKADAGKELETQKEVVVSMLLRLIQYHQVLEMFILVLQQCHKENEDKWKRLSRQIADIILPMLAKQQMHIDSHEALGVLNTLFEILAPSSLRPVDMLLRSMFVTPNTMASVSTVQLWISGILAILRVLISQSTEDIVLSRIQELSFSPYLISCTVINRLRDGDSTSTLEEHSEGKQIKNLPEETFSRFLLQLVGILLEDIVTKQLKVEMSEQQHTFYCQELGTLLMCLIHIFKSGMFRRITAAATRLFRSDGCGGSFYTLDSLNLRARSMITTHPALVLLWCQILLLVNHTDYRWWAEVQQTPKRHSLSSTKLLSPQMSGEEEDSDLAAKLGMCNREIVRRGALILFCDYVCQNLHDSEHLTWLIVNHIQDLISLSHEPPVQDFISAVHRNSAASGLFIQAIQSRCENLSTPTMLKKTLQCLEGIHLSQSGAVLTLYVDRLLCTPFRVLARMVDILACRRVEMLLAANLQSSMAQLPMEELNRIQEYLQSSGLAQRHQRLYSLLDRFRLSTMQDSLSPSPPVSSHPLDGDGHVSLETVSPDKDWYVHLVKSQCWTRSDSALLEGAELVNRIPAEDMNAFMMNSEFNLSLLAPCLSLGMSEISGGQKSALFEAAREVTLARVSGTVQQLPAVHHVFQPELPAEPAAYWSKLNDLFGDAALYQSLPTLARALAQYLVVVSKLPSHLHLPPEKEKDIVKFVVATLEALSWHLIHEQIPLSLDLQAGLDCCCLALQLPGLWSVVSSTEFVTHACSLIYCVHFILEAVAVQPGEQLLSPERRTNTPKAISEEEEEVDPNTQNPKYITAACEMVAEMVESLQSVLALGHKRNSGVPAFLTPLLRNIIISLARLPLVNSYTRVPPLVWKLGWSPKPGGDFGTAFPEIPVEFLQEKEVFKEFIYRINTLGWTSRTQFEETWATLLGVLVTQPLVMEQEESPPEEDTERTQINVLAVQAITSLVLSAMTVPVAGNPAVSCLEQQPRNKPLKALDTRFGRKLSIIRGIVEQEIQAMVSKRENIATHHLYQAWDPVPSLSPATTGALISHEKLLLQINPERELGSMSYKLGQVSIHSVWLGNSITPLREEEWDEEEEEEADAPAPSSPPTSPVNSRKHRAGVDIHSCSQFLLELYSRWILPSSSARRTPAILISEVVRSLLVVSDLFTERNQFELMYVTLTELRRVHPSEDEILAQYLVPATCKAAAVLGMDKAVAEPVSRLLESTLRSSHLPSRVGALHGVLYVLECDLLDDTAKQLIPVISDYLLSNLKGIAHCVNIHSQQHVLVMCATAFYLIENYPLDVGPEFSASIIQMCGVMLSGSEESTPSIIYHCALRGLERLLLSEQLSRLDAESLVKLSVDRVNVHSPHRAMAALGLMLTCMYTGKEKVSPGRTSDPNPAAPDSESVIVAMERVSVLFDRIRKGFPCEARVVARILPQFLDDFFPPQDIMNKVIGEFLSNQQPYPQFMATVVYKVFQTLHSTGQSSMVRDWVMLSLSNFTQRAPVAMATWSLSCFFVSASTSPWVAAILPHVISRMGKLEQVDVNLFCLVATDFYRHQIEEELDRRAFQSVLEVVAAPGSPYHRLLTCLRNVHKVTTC
* hit, by the source's call; i = inactive; nt = no result shown; ! = not active in a repeat. Cut-off read from the data, not from the text of the source: active = inhibition above about 50%; inactive = the rest.

SMILES | Pf apPOL block | mHTT-CaM PPI inh
COc1ccc(C2CC(C(F)(F)F)n3nc(C(=O)Nc4cc(C)ccc4O)cc3N2)cc1 (centres undefined) | -14 | 12
COc1cc(OC)c2ccc(=O)oc2c1C(CCN1CCOCC1)c1ccc(N(C)C)cc1 (centres undefined) | -8 | 47
COc1ccc(C2CC(C(F)(F)F)n3nc(C(=O)Nc4ccc(Cl)cc4)cc3N2)cc1 (centres undefined) | -5 | 3
Cc1ccc(NC(=O)Nc2ccc(Cl)cc2)cc1 | -15 | -2
O=C(Nc1c(Cl)c(Cl)c(O)c(Cl)c1Cl)c1ccccc1 | -10 | 85*
Cn1cnnc1C1CCCCN1C(=O)Cc1c[nH]c2ccccc12 (centres undefined) | 91* | 4
COc1ccc(Nc2nc(Cl)nc(Nc3ccc(OC)c(OC)c3)n2)cc1OC | -6 | 44
Cn1cc(CC(=O)NCc2cccnc2)c2cccnc21 | -4 | -6
CCc1ccc(Sc2cc(C(=O)NCCCN3CCOCC3)c3ccccc3n2)cc1 | -18 | 41
COCCNC(=O)C1CCN(c2ncnc3c2nc2n3CCCCC2)CC1 | -3 | -2
O=C(NCc1cc(F)ccc1F)C1CCc2nc(N3CCCCC3)ncc2C1 (centres undefined) | -6 | -6
O=C(CC(=O)c1ccccc1O)c1cccc(F)c1 | 2 | 57*
Cc1cc(C)n(-c2cc(-n3cccn3)ncn2)n1 | 4 | 2
COc1ccc(OC)c(CNC(=O)c2ccc3[nH]c4c(c3c2)CN(C(C)=O)CC4)c1 | 8 | 44
CC(=O)Nc1ccc(S(=O)(=O)Nc2ccc(C)cc2[N+](=O)[O-])cc1 | 0 | 51*
O=C(O)c1nnn(-c2ccc3c(c2)CCC3)c1-c1ccncc1 | 7 | 8
CC(C)CCN1COc2ccc3c4c(oc3c2C1)C(=O)c1ccccc1C4=O | 12 | 74*
COc1ccc(C2/C=C\CN(C(=O)Oc3ccc(C(F)(F)F)cc3)CC(=O)N2Cc2ccc(F)cc2)cc1 (centres undefined) | -1 | 79*
CC(CCc1ccccc1)N1CCN(S(C)(=O)=O)CC1 (centres undefined) | 2 | -4
O=C(C[n+]1cc(Br)cc2ccccc21)c1ccccc1 | 1 | 60*
Cc1ccccc1-c1cc2c(c3c1ccn3C)C1CCC2C1 (centres undefined) | -6 | 20
Cc1ccc(NC(=O)N2CCC3(CC2)Nc2cc(F)ccc2-n2cccc23)cc1 | -5 | 61*
COCCc1nnc(NC(=O)C(c2ccccc2)c2ccccc2)o1 | -7 | 96*
Cc1c(C(=O)NN=C2CCCCCC2)nnn1-c1nonc1N | nt | -2
CCOc1ccc2c(c1)OC(=Cc1ccc(C(=O)OC)cc1)C2=O | 1 | 10
SMILES | Pf apPOL block | mHTT-CaM PPI inh
O=S(=O)(Nc1ccc(F)cc1)c1ccc2[nH]c3c(c2c1)CCCC3 | -4 | 98*
CCn1c(=O)c2c(ncn2Cc2cccc(F)c2)n(-c2ccc(C)cc2)c1=O | 0 | 2
COc1ccccc1NC(=O)N1CCCC2(C1)Nc1ccccc1NC2=NC(C)(C)C (centres undefined) | -4 | 67*
Cn1nc(C(=O)NCc2ccc(F)cc2)c2c1CCN(C(=O)c1ccc(Cl)cc1)C2 | -13 | -10
CCN1CCN(C(=O)C2CCN(c3nc4ccc(-c5ccsc5)nc4s3)CC2)CC1 | 0 | 67*
COc1cccc(CC(=O)N2CCC3(CC2)NC(=O)N(Cc2ccc(C)cc2)C3=O)c1 | -2 | 14
COc1cc(Nc2ncc3c(n2)CCN(Cc2cccc(F)c2)C3)cc(OC)c1 | 0 | 17
O=C(Nc1ccccc1C(F)(F)F)O[C@H]1CCC12CCC(c1ccccc1)CC2 (some centres undefined) | -8 | -53
COc1ccc(CCCC(=O)Nc2ccc(Cl)cc2C)cc1 | 1 | -2
COc1ccc(N=C(C)c2c(C(F)(F)F)[nH]n(-c3nc4ccccc4s3)c2=O)c(OC)c1 | -1 | 2
COc1cc(Nc2ncc3c(n2)CCN(Cc2ccc(OC)cc2OC)C3)cc(OC)c1 | -3 | 34
CCOc1ccccc1CN1CCc2nc(Nc3cc(OC)ccc3OC)ncc2C1 | -4 | 63*
CCCN(CCC)S(=O)(=O)c1ccc2nc(-c3ccccc3)[nH]c2c1 | 2 | 10
Cc1ccc(N2C(=O)S/C(=C\c3ccc(O)cc3)C2=O)cc1 | -3 | 12
COc1cccc(CN2CCc3c(cc(C(=O)N(C)C)n3C)C2)c1 | -3 | 10
COc1ccc(-c2onc(C)c2C(=O)N2CCC(Cc3ccccc3)CC2)cc1 | 0 | 99*
Cc1ccc(C)c(S(=O)(=O)n2nnc3cc(Cl)ccc32)c1 | -2 | -6
CC(=O)NC(=Cc1cc(F)cc(F)c1)C(=O)O | -3 | nt
O=C(Cc1cccs1)Nc1cnc(-c2ccccc2)nc1 | 34 | 51*
CC(C)(C)C(O)CCNS(=O)(=O)C=Cc1ccccc1 (centres undefined) | -1 | -14
CCCCN(C)CCCNC(=O)CC(C(=O)N1CCc2ccccc21)n1ccnc1 (centres undefined) | -14 | -3
COc1ccc(C)cc1-n1cnc2cc(C(=O)NCC(OC)OC)ccc21 | -2 | 5
COc1ccc2c(c1)-c1c(ssc1=S)C(C)(C)N2 | nt | 88*
CC1(C)CC(=O)c2cc(C(=O)Nc3ccc(Cl)cn3)c(=O)n(-c3ccc(Cl)cc3)c2C1 | 0 | -6
CCOC(=O)c1c(Cl)cc(C)cc1N1CCCC1 | -2 | nt
SMILES | Pf apPOL block | mHTT-CaM PPI inh
Oc1cccc(CNc2ccc3[nH]ncc3c2)c1 | -5 | 77*
COc1cc(/C=C/c2ccc3cccc(O)c3n2)cc([N+](=O)[O-])c1O | -5 | 93*
CC(C)(C)C(=O)/C=C(\N)c1cccnc1 | 0 | 0
Cc1ccc(N2C(=O)c3ccccc3NC2C(C)c2ccccc2)cc1 (centres undefined) | 9 | -4
COCCN1CCC(N2CCCN(C(=O)c3ccccc3C(F)(F)F)CC2)C1=O (centres undefined) | 4 | 16
O=[N+]([O-])c1ccc(C2Nc3c(Cl)cccc3C3C=CCC32)cc1 (centres undefined) | 19 | 18
CCOC(=O)Cc1nc(-c2ccccn2)n[nH]1 | -6 | 98*
Cc1cccc(N=C2C(=O)Nc3ccc(Br)cc32)c1C | 0 | 66*
CCCNC(=O)c1cnn2c(C)c(Cc3ccccc3Cl)c(C)nc12 | -11 | 20
COc1ccc(C)cc1NC(=O)C1C2C=CC(C2)C1C(=O)O (centres undefined) | -4 | 1
CCOC(=O)N1CCC2(CC1)N=C(c1ccc(C)cc1)CC(c1cc(Cl)ccc1O)N2 (centres undefined) | 3 | 3
Cc1cc(Nc2ccc(Cl)cc2)n2nccc2n1 | -4 | 64*
Cc1ccccc1C(=O)NC(Nc1ccc(S(N)(=O)=O)cc1)C(Cl)(Cl)Cl (centres undefined) | -3 | -3
O=C(CSc1nc2[nH]ncc2c(=O)n1-c1ccccc1)Nc1ccc(C(F)(F)F)cc1 | -5 | 37
COc1ccc(C(=O)CSc2nnc(-c3ccco3)c(-c3ccco3)n2)cc1 | -2 | 95*
Cc1ccccc1NS(=O)(=O)c1cc(C(=O)Nc2ccccc2)ccc1Br | 4 | 5
